Bioassay records deposited in PubChem BioAssay by several laboratories.
NLRP3 yeast inh: inhibitors of NALP3 inflammasome in yeast. Yeast reconstituted NLRP3/ASC/caspase-1, beta-gal luminescence, 24 h. inhibition, % at 10 µM. 330,000 compounds, 0.39% hits;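 active = inhibition of 50% or more; inactive = inhibition below 50%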
tim10-1 inh: growth inhibitors of tim10-1 mutant yeast. AID 463190. S. cerevisiae tim10-1 ts strain growth, BacTiter-Glo, 24 h. 330,000 compounds, 2.2% hits. inhibition, % at 20 µM;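 active = inhibition of at least 40%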;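 note: mutant grown at 25 °C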
TIM10 inh: inhibits growth of TIM10 yeast strain; AID 463195; S. cerevisiae TIM10 strain growth, BacTiter-Glo luminescence, 24 h; inhibition, % at 10 µM; 330,000 compounds, 1.4% hits;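 active = inhibition of 40% or more at the single tested concentration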;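 note: wild-type TIM10 isogenic control strain grown at permissive 25 °C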
tim23-1 inh: growth inhibitors of tim23-1 mutant yeast. inhibition, % at 20 µM. 330,000 compounds, 1.3% hits. AID 463212. S. cerevisiae tim23-1 growth, BacTiter-Glo luminescence, 24 h;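 active = growth inhibition of the mutant yeast at or above 50%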;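 note: temperature-sensitive mutant grown at 25 °C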
PfHsp90 set2: inhibits growth of yeast expressing Plasmodium falciparum Hsp90; 310,000 compounds, 0.32% hits; S. cerevisiae expressing PfHsp90, BacTiter-Glo ATP, 48 h; yeast lacking PDR1 and PDR3 efflux regulators; inhibition, % at 9.4 µM; AID 504621;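 active = every replicate shows inhibition above about 80%, whatever the replicate mean, limit read from the data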
tim10-1 conf: tim10-1 yeast growth inhibition, confirmed; 7,400 compounds, 56% hits; shares compounds with tim10-1 inh; S. cerevisiae tim10-1 ts strain growth, BacTiter-Glo, 24 h; inhibition, % at 20 µM;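 active = inhibition of yeast growth at or above a set limit in either of two repeat tests at 20 µM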;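 note: tim10-1 mutant grown at permissive 25 °C to find synthetic lethal compounds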
Large screens that a line does not name were inactive (follow-up assays come after a bar, where shown). Only some compounds are listed: those with a hit (about 3.7% of all), similar ones and a draw of the others.

CC(C)(C)C(=O)NC(=S)Nc1ccccc1N1CCCC1	none
COc1cccc(N2CCN(C(=O)c3nc4nc(C)cc(C)n4n3)CC2)c1	none
CCC(=O)Nc1nnc(-c2ccccn2)o1	none
COc1cccc(CNCC2CCCO2)c1 (stereo not given)	none
COc1ccc(N2CCN(C(=O)c3ccc(C)cc3)CC2)c([N+](=O)[O-])c1	none
CC(NS(=O)(=O)c1ccc(Cl)cc1)C(=O)NCCC1=CCCCC1 (stereo not given)	none
CC1(C)C(=O)Nc2ccccc2N1C(=O)COC(=O)Cc1ccc(Cl)c(Cl)c1	none
CCOC(=O)c1cnc(-n2nc(C)cc2C)nc1NNc1cc(-c2ccccc2)nc(C)n1	none (no result: PfHsp90 set2)
N#C/C(=C/c1ccc(O)c([N+](=O)[O-])c1)C(=O)Nc1ccccc1	tim10-1 inh 40.4 | tim10-1 conf inactive
C=CCn1c(N)c(C(=O)Nc2cccc(C)c2)c2nc3ccccc3nc21	tim10-1 inh 61 | tim10-1 conf 49
C=CCn1c(N)c(C(=O)Nc2ccc(C)c(C)c2)c2nc3ccccc3nc21	none
Cc1ccc(C(=O)N2CCC3(CC2)Oc2ccc(F)cc2C(=O)C32CC(c3ccc(Cl)cc3)=NO2)s1 (stereo not given)	tim10-1 inh 51 (no result: PfHsp90 set2) | tim10-1 conf 33
Fc1cccc(NC(=S)NCc2ccccc2Cl)c1	tim10-1 inh 49.6 | tim10-1 conf 43.5
CC(=O)c1ccc(NC(=O)c2ccc(S(=O)(=O)N3CCCC3)cc2)cc1	none
Cc1ccc(-c2csc3nc[nH]c(=O)c23)cc1C	tim10-1 inh 41.3 | tim10-1 conf inactive
CCc1ccc(C(=O)NNc2cc(Cl)cc(Cl)c2)cc1	none
O=C(Nc1ccc2oc(-c3ccncc3)nc2c1)c1ccccc1F	none
Cc1ccc(-c2n[nH]c(=S)n2Cc2ccccc2)cc1	none
CCN(CC)C(=O)C1CCN(S(=O)(=O)c2c(C)noc2/C=C/c2cccc(C)c2)CC1	tim10-1 inh 41.2 | tim10-1 conf inactive
COC(=O)C1CCN(C(=O)c2ccc3nccnc3c2)CC1	none
COc1ccccc1-c1nnc(SCC(=O)NC2CCCCC2)n1C	none
COc1ccccc1C(=O)O/N=C(/c1ccncc1)c1ccc([N+](=O)[O-])cc1	tim10-1 inh 47 | tim10-1 conf inactive
O=C(Nc1ccc(Cl)c(Cl)c1)C1CCN(C(=O)c2ccco2)CC1	none (no result: PfHsp90 set2)
N#Cc1c(-c2ccc(F)cc2)noc1N	none
CNC(=O)CSc1nnc(-c2ccccn2)n1Cc1ccco1	none
COc1cc(C2C=C(Nc3ccccc3)C(=O)N2c2ccccc2)ccc1O (stereo not given)	tim10-1 inh 41.9 | tim10-1 conf inactive
S=C(Nc1ccccc1)Nc1ccc(Cl)cc1Cl	none
CCCN1C(=O)/C(=N\OCC(=O)NC23CC4CC(CC(C4)C2)C3)c2ccccc21	tim10-1 inh 42.1 | tim10-1 conf inactive
COc1cccc(-c2nc(=S)c3c(n2Cc2ccco2)CCCC3)c1	tim10-1 inh 42.0 | tim10-1 conf 40.1
CCOc1ccc(CNC(=O)CCC(=O)n2nc(C)c3ccccc32)cc1	none
Cc1ccc(C(=O)O/N=C(\N)c2ccccn2)c(C)c1	tim10-1 inh 54.2 | tim10-1 conf 62.7
COc1ccccc1N1CCN(C(=O)c2cc3sccc3n2C)CC1	tim10-1 inh 42.8 | tim10-1 conf 45.6
O=C(c1cn(-c2ccccc2)nc1-c1ccncc1)n1nnc2ccccc21	tim10-1 inh 53.3 | tim10-1 conf 39.5
Nc1c(C(=O)Nc2ccccc2)c2nc3ccccc3nc2n1CCCN1CCOCC1	tim10-1 inh 64 | tim10-1 conf 44
CCCN1C(=O)S/C(=C\c2ccc(N3CCOCC3)o2)C1=O	tim10-1 inh 45 | tim10-1 conf 48
OC[C@@H]1[C@@H](c2ccc(F)cc2)C(c2ccccc2)=NN1c1ccccc1	none (no result: NLRP3 yeast inh)
Cc1ccc(C(=O)O/N=C(\c2ccccc2)c2ccncc2)cc1	none
COc1ccc(CN2C(=O)c3ccccc3C2C(=O)NC2CCCC(C)C2C)c(OC)c1 (stereo not given)	none (no result: NLRP3 yeast inh, tim10-1 inh, TIM10 inh, tim23-1 inh)
O=C(O)c1ccc(N/N=C/C2=Cc3ccccc3OC2)cc1	none
O=C(O)CC(NC(=O)/C(=C/c1ccccc1)NC(=O)c1ccccc1)c1ccccc1 (stereo not given)	none
Cc1cc(C)cc(NC(=O)c2sc3nc4n(c(=O)c3c2C)CCC4)c1	tim10-1 inh 43 | tim10-1 conf inactive
Cc1ccc(C(=O)NCCC2=CCCCC2)cc1S(=O)(=O)N1CCCCC1	tim10-1 inh 41 | tim10-1 conf inactive
